Measurements reported in PubChem BioAssay AID493035 (The Scripps Research Institute Molecular Screening Center, 2011).
Hit rate of the full screen: of about 2,000 compounds, about 45 (2%) were called active.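 Rule for the calls: active = inhibition above the mean of all tested compounds plus 3 SD (cut at about 49% in these data); inactive = the rest.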 The list comes from a sample in which actives are over-represented; it also holds similar structures and randomly drawn compounds.

target: Perilipin-5 (Homo sapiens) + 1-acylglycerol-3-phosphate O-acyltransferase ABHD5 (Homo sapiens) (UniProt Q00G26+Q8WTS1); experiment: blockers of ABHD5 binding to perilipin-5 – cell lysate, split luciferase complementation, luminescence, NIH validation set, pilot screen (AID 493035);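 for inhibition: 0% = DMSO only wells while the 100% control is not stated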; conditions: split G. princeps luciferase complementation, lysates, 4 h; at 7.9 µM, stronger effect = higher value
Sequence (Q00G26 whole entry, looked up): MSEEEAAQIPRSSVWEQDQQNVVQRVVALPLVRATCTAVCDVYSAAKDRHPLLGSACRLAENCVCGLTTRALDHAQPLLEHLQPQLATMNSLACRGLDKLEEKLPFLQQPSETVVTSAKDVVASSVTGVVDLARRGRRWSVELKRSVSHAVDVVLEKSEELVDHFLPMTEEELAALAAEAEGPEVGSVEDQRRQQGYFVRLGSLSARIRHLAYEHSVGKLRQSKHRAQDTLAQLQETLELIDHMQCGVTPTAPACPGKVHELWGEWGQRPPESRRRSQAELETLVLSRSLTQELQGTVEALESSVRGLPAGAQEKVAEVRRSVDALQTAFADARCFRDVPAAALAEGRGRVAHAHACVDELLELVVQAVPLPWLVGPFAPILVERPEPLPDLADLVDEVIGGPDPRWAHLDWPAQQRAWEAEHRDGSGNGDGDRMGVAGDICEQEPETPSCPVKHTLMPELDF
Sequence (Q8WTS1 whole entry, looked up): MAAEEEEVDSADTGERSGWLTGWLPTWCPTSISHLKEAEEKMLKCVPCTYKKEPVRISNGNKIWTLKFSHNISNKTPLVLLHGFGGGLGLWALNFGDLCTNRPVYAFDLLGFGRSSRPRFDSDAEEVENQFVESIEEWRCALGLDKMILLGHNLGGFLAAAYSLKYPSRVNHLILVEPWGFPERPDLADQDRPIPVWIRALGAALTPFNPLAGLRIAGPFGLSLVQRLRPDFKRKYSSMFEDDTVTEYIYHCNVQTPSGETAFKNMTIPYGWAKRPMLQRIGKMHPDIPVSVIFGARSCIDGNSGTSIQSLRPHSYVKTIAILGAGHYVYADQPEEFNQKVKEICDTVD

inhibition, active:
COc1ccc2c(c1)C=CC1(O2)N(CCO)c2ccccc2C1(C)C (stereo not drawn) 50.9%
COC(=O)C1=C(C)NC(C)=C(C(=O)OC)C1c1ccccc1[N+](=O)[O-]
COc1ccc(/C=C/C(=O)c2cc3cccc(OC)c3oc2=O)cc1 69.5%
O=C1ON=C(c2ccc(Cl)cc2)/C1=C/c1ccc(O)cc1 70.2%
Cc1ccc(C2=NOC(=O)/C2=C\C=C\c2ccccc2)cc1 94.4%
CCN(CC)C(=S)SSC(=S)N(CC)CC 95.2%
COc1cc(/C=C(\C#N)C(=O)N2CCc3ccccc32)ccc1O 50.3%
CS(=O)(=O)Oc1ccc2c(c1)O/C(=C\C=C\c1ccccc1)C2=O 53.5%
O=C(Nc1ccc(Oc2c(F)c(F)c(F)c(F)c2F)cc1)OC1CCN2Cc3ccccc3N=C12 (stereo not drawn) 69.3%
Nc1cc(-c2ccncc2)c[nH]c1=O 75.3%
O=C(/C=C/c1ccc2c(c1)OCO2)c1ccccn1 55.7%
O=C1C=CC(=O)C(C2=C3C(=O)N(CCc4ccccc4)CC(=O)N3CCC2)=C1 74.5%
CCOC(=O)C(=Cc1ccccc1OC)C(=O)OCC 47.9%
COc1ccc(/C=C2\CC/C(=C\c3ccc(OC)c(OC)c3)C2=O)cc1OC 72.8%
CCCCC/C=C\C[C@H](O)/C=C/c1cccc(C[C@H](O)CCCCO)n1 62.8%
COc1ccc(C(=O)/C=C/c2cc(C(=O)O)cc3c2OCOC3)c(O)c1 70.3%

inhibition, inactive:
CC(=O)OC(CC(=O)O)C[N+](C)(C)C (stereo not drawn) -14.8%
CC12CCC(C(=O)N3CCCCC3)([C@H](Br)C1=O)C2(C)C (stereo partly drawn) -4.77%
CC(C)C[C@H](NC(=O)NC(C)C)C(=O)O -0.17%
COC(=O)c1ccc(C(=O)OC)c(NC(=O)C(C)C)c1 -13.5%
Nc1ccc2cn[nH]c2c1 -10.6%
NC(=O)c1c(-c2ccccc2)oc2ccc(O)cc12 -5.91%
CCOC(=O)C(=O)N1CCN(c2ccccc2OC)CC1 -5.55%
COc1ccc(CCn2c(C)nc3c(c(=O)c4ccccc4n3C)c2=O)cc1 11%
COc1cc(OC)c2c(C)c(Cl)c(=O)oc2c1 -6.84%
O=C(Nc1ncc2c(n1)CC(c1ccco1)CC2=O)c1ccco1 (stereo not drawn) 0.31%
Nc1cccc(C(=O)O)c1 -4.68%
COc1ccc(-c2c3c(=O)n(C)c(=O)n(C)c3cn2C2CCCCC2)cc1 7.04%
Nc1ccc(-c2nc3ncccc3o2)c(Cl)c1 -10.8%
CCCC(CCC)C(=O)OC1C[C@H]2CC[C@@H](C1)[N+]2(C)C (stereo partly drawn) -9.28%
COc1ccccc1C(O)c1nccn1C (stereo not drawn) -0.96%
O=C(COc1ccc2c(-c3ccccc3)cc(=O)oc2c1)NCc1cccs1 9.91%
O=C(c1cccnc1)N1N=C(C2CC2)CC1(O)C(F)(F)F (stereo not drawn) 2.77%
O=C1N[C@@H](Cc2cnc[nH]2)C(=O)N2CCC[C@@H]12 -13.3%
CC12CCC(C(=O)N3CCc4ccccc43)(CC1=O)C2(C)C (stereo not drawn) -4.02%
COc1ccc2oc(=O)c(C(=O)N3CCN(c4ccccc4)CC3)cc2c1 9.11%
COc1ccc(NC(=O)CC2C(=O)N(C)C(=S)N2Cc2ccncc2)cc1 (stereo not drawn) -3.37%
CN1/C(=C\C=Nc2ccccc2)C(C)(C)c2ccccc21 14.1%
COc1cc2c(cc1OC)/C(=C/c1ccc(Cl)cc1)C(=O)OC2 33.3%
COc1c(C=O)c(CCN(C)C(=O)c2ccc(F)cc2)cc2c1OCO2 3.02%
CC1=CC(C)(C)N2C(=O)C3(NCCc4c3[nH]c3ccccc43)c3cc(C)cc1c32 (stereo not drawn) -1.07%
O=c1c(-c2ccc3c(c2)OCCO3)coc2cc(OC3OC(CO)C(O)C(O)C3O)ccc12 (stereo not drawn) -6.25%
COc1ccc(CNCCC(c2ccc(F)cc2)c2ccc(OC(C)C)cc2)cc1OC (stereo not drawn) -5.38%
COc1ccc(C2C(=O)c3ccccc3C2=O)cc1 -1.24%
COc1ccc(C(=O)Oc2ccc3c(C)cc(=O)oc3c2C(C)=O)cc1 2.94%
O=C(CCCN1C(=O)/C(=C\c2cccc(Br)c2)SC1=S)Nc1cccnc1 28.1%
CCc1cc(=O)oc2cc3occ(-c4ccc(OC)c(F)c4)c3cc12 14.2%
O=C1CCCN1C(=O)CCC(=O)N1CCCC1=O 4.49%
C=CCOc1ccc(C(=O)CC)cc1OC -3.26%
COc1ccccc1C(=O)Oc1ccc2c(c1)O/C(=C\c1ccncc1)C2=O 35.9%
N/C(=N\OC(=O)CCCOc1ccc(Cl)cc1Cl)c1ccccn1 -4.4%
CC(C)Cc1cc(C(=O)N2CCC(N3CCC(C(=O)N4CCCC4)CC3)CC2)n[nH]1 -3.07%
CC/C(=C1/C(=O)CC(C)(C)C(C(=O)OC)C1=O)N1CCCC1 (stereo not drawn) 6.45%
Cc1ccc(S(=O)(=O)NC(=O)Nc2cc(C)ccc2F)cc1 -7.32%
O=C(/C=C/c1ccc2c(c1)OCO2)NCc1ccc(F)cc1 1.71%
COc1ccc(-c2cc(C(=O)N3CCOCC3)c3cc(C)ccc3n2)cc1 -3.27%
COc1cccc(OCC(O)CO)c1 (stereo not drawn) -6.51%
COc1ccc2cc(-c3nc4ccccc4n3C)c(=O)oc2c1 -5.19%
CC(CN1c2ccccc2Sc2ccccc21)N(C)C (stereo not drawn) -12.2%
Cc1ccc(N2C(=O)c3ccccc3C2=O)cc1C -3.44%
O=C(O)C1Cc2ccccc2CN1S(=O)(=O)c1ccccc1 (stereo not drawn) 3.15%
COc1cc(/C=C/C(=O)CC(=O)/C=C/c2ccc(O)c(OC)c2)ccc1O 47.6%
Cc1ccc2[nH]c3c(=O)n(CCCN4CCN(C)CC4)cnc3c2c1 -5.12%
COc1ccc(/C=C2\CCc3ccccc3C2=O)c(OC)c1OC -7.62%
COc1ccc(C(=O)Nc2ccccc2C(=O)NC(Cc2c[nH]c3ccccc23)C(=O)O)cc1 (stereo not drawn) 1.79%
Cc1ccc(S(=O)(=O)n2ccnc2)cc1C -3.74%
CCSC(SCC)[C@H](O)[C@@H](O)[C@H](O)[C@H](O)CO -2.61%
O=C(O)/C=C/c1cccc(OCc2ccccc2)c1 -15.3%
COc1ccc(CN2CCCCC2C(=O)Nc2ccc(OC)c(OCC(C)C)c2)cc1OC (stereo not drawn) -8.58%
COc1ccc(O)c(C2=Nc3ccccc3N=C(c3ccccc3)C2)c1 -11.4%
COc1cc(C(=O)Nc2cccc(-c3nnc(-c4ccco4)o3)c2)ccc1OC(C)=O -3.44%
COc1ccccc1-c1c(C(F)(F)F)oc2cc(OC(=O)c3ccc([N+](=O)[O-])cc3)ccc2c1=O 29.5%
CC(C)(C)C(=O)N1CCCC1C(=O)O (stereo not drawn) -7.48%
COc1cccc2cc(-c3ccccc3)c(=O)oc12 -4.71%
O=C(/C=C/c1ccc(Cl)cc1)NCCc1ccccc1 1.1%
CCn1c2ccccc2c2cc(CC(N)=O)ccc21 -7.62%
COc1cc2c3c(c1)C(C)CC(C)(C)N3C(=O)C2=O (stereo not drawn) 3.84%
CSCCC(NC(C)=O)C(=O)Oc1ccc2c3c(c(=O)oc2c1)CCCC3 (stereo not drawn) 1.97%
Cc1[nH]c2ccccc2c1/C=C/c1nc2ccccc2c(=O)n1CCO 8.95%
COc1ccccc1C(=O)Nc1cc2cc(Br)ccc2oc1=O -7.35%
COC(=O)c1ccc(=O)n(Cc2ccco2)c1 18.6%
O=C(NCc1ccc(N2CCCC2=O)cc1)c1ccc(F)cc1 7.2%
CCNC(=O)C12CCC(C)(C(=O)O1)C2(C)C (stereo not drawn) -5.33%
COc1ccccc1-c1ccc(/C=C2/C=C(CC(C)C)OC2=O)o1 7.79%
O=C(O)CCSCCC(=O)O 2.26%
COc1ccc(C(=O)/C=C/c2ccc(OC(=O)c3cc(OC)c(OC)c(OC)c3)cc2)cc1 40.8%
OC[C@@H](O)[C@@H](O[C@H]1O[C@H](CO)[C@@H](O)[C@H](O)[C@H]1O)[C@H](O)[C@@H](O)CO -8.59%
O=C(COc1ccc2ccc(=O)oc2c1)c1ccccc1 -3.28%
CC(C)=CCC(C)(C)/C=N/NC(N)=O -11.2%
COC(=O)C1=C(C)NC(C)=C([N+](=O)[O-])C1c1ccccc1C(F)(F)F (stereo not drawn) -2.75%
COc1ccc(NC(=O)C2C(=O)N(CCO)C3(C)CC2c2ccccc2O3)cc1 (stereo not drawn) -8.28%
COc1cc(C2Nc3ccccc3NC3=C2C(=O)CC(c2ccc(OC)c(OC)c2)C3)ccc1O (stereo not drawn) 1.84%
CC(C)=CC/C=C1\CCC(C(=O)O)C(C(=O)O)C1 (stereo not drawn) 1.14%
CC(=O)N(CCC(Cc1ccccc1)c1ccco1)Cc1ccco1 (stereo not drawn) 39.1%
CC(=O)N[C@@H](CS)C(=O)O -2.08%
COc1ccccc1CCn1cnc2c3cc(C)ccc3n(C)c2c1=O 12.2%
CN(C)CCCN1c2ccccc2Sc2ccccc21 -13%
C=CCC1(O)C(=O)N2C(=C1C(=O)N1CCOCC1)c1ccccc1CC2(C)C (stereo not drawn) 0.31%
